The panel holds about 79,000 compounds, 15% with a hit somewhere; the sample as a whole holds those more often. The source made the active and inactive calls. Rule as the data show it: active = growth inhibition above about 70%; inactive = the rest.
Experiments:
[1] = NCI Yeast Anticancer Drug Screen. Data for the rad50 strain (AID 155);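 also: 0% = growth of vehicle-only cultures of the same strain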; conditions: S. cerevisiae rad50 strain growth inhibition; at 50.0 µM; active compounds read high
Summary of the method: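 Readout: growth inhibition relative to vehicle-treated cultures. Compound exposure was carried out in a genetically defined yeast strain deficient in DNA damage repair.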

[2] = NCI Yeast Anticancer Drug Screen. Data for the mec2-1 strain (AID 157); conditions: S. cerevisiae mec2-1 strain, at 50.0 µM, active compounds read high
Summary of the method: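 Each compound was tested on mec2-1 yeast, a strain altered in DNA damage repair or cell cycle control. Growth inhibition is reported relative to vehicle.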

[3] = NCI Yeast Anticancer Drug Screen. Data for the sgs1 mgt1 strain (AID 161);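 also: 0% = growth of cultures given vehicle only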; conditions: S. cerevisiae sgs1 mgt1 strain, at 50.0 µM, active compounds read high
Summary of the method: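 Inhibition of yeast growth, normalised to vehicle-treated controls, is reported for a strain bearing genetic alterations in DNA damage repair.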

[4] = NCI Yeast Anticancer Drug Screen. Data for the cln2 rad14 strain (AID 165);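 also: 0% = growth equal to vehicle treated cultures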; conditions: S. cerevisiae cln2 rad14 strain, at 50.0 µM, active compounds read high
Summary of the method: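 Test compounds were added to cln2 rad14 yeast cultures; inhibition of growth was then determined by comparison with vehicle treatment.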

[5] = NCI Yeast Anticancer Drug Screen. Data for the bub3 strain (AID 167); conditions: S. cerevisiae bub3 mutant strain, at 50.0 µM, active compounds read high
Summary of the method: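 Readout: yeast growth inhibition, expressed relative to vehicle-only wells. The test organism is a mutant strain from a panel with lesions in DNA repair or checkpoint genes.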

[6] = NCI Yeast Anticancer Drug Screen. Data for the mlh1 rad18 strain (AID 175); conditions: S. cerevisiae mlh1 rad18 strain growth inhibition; at 50.0 µM; active compounds read high
Summary of the method: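 Inhibition values reflect reduced growth of mutant yeast versus vehicle-treated controls following compound exposure; the mutations affect DNA damage repair.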

Measured: growth inhibition

COc1cc(OC)c(SC)cc1CC(C)N (stereo unspecified)
inactive: [1] -19.2% | [2] -0.95% | [3] -3.2% | [4] -16.1% | [5] 21.3% | [6] -3.05%

N[C@@H](Cc1ccc2oc3cc(=O)c4ccccc4c-3nc2c1)C(=O)O
inactive: [1] 26% | [2] 32.9% | [3] 10% | [4] 39.2% | [5] 28.8% | [6] 35%

O=C1/C(=C\c2ccc([N+](=O)[O-])cc2)N2CCC1CC2
inactive: [1] -8.3% | [2] 5.3% | [3] -3.65% | [4] -0.45% | [5] 1.75% | [6] 7.05%

CNC(=O)Oc1cc(C)cc(C(C)C)c1
inactive: [1] 14.3% | [2] 0.05% | [3] 1.6% | [4] 9.15% | [5] 1.3% | [6] 6%

CCOC(=O)NP(=O)(Nc1ccc(C)cc1)Nc1ccc(C)cc1
inactive: [1] 6.2% | [2] -12% | [3] -0.3% | [4] 6.75% | [5] -9.55% | [6] -1.45%

COc1ccc(CCN2CCOCC2)cc1
inactive: [1] 31.9% | [2] 2.15% | [3] 47.8% | [4] 9.25% | [5] 34% | [6] 34.2%

COc1ccc2c(c1)CC(CN1CCC3(CC1)C(=O)N(C)CN3c1ccccc1)O2 (stereo unspecified)
inactive: [1] -24.6% | [2] 0.95% | [3] -19.7% | [4] -27.4% | [5] 0.45% | [6] -9.8%

CN(C)C1CCNCC1
inactive: [1] 19.7% | [2] 5.2% | [3] 17% | [4] 4.75% | [5] 4.6% | [6] -1.5%

CCCC[N+]1(C)CCC(OC(=O)C(O)(c2ccccc2)C2CCCC2)C1 (stereo unspecified)
inactive: [1] 15.6% | [2] 5.25% | [3] 5.3% | [4] -32.8% | [5] -6.3% | [6] -5.5%

O=C(Nc1ccc(Cl)cc1C(=O)c1ccccc1)c1ccc([N+](=O)[O-])cc1
inactive: [1] -1.4% | [2] -3.1% | [3] -0.5% | [4] -40.1% | [5] 4.2% | [6] 12.8%

CN1CCN(C)C1=Nc1ccccc1/C=C/C=C1C(=O)N(C)C(=O)N(C)C1=O
inactive: [1] 2.7% | [2] 8.5% | [3] 12.8% | [4] 12.2% | [5] -1.2% | [6] 14.8%

O=S(=O)(F)c1cc(Cl)c(O)c(S(=O)(=O)F)c1
inactive: [1] 10.1% | [2] 6.25% | [3] 5.8% | [4] 3.65% | [5] -2.75% | [6] 10.1%

[Cl][Hg][c]1cccs1
active: [1] 99.6% | [2] 99.8% | [3] 99.5% | [4] 99.5% | [5] 99.7% | [6] 99.6%

O=P1(c2ccccc2)CCCCN1 (stereo unspecified)
inactive: [1] 12.2% | [2] -16.1% | [3] -5.1% | [4] -20.9% | [5] 3.55% | [6] 1.8%

CNP1(N(C)C)=NP(NC)(N(C)C)=NP(NC)(N(C)C)=N1 (stereo unspecified)
inactive: [1] -13.9% | [2] 12.9% | [3] -10.6% | [4] -6.85% | [5] 6.6% | [6] 10.4%

NC(Cc1ccccc1)c1nn[nH]n1 (stereo unspecified)
inactive: [1] -10.2% | [2] -19.1% | [3] -35.6% | [4] -40.6% | [5] -17.4% | [6] -19.3%

NC(=O)Oc1cc(OC(N)=O)cc(N(CCCl)CCCl)c1
inactive: [1] 32.8% | [2] 34% | [3] 36.6% | [4] 12% | [5] 40% | [6] 40%

C1NCC2CNCC1O2
inactive: [1] 3.2% | [2] -12.4% | [3] -7.95% | [4] 6.35% | [5] 7.9% | [6] -3.15%

O=S(=O)(O)C1CCC(O)C2[N-]CCCC21.O=S(=O)(O)C1CCC(O)C2[N-]CCCC21.[Ni+2] (stereo unspecified)
inactive: [1] 50.8% | [2] -4.3% | [3] 27.9% | [4] -13.4% | [5] 8.4% | [6] 23.9%

N#CC(C#N)=Cc1cccc(F)c1
inactive: [1] 37% | [2] 25.2% | [3] 19.4% | [4] 15.6% | [5] 20.2% | [6] 31.9%

Cc1cc(Cl)ccc1O
inactive: [1] -1.2% | [2] -14.8% | [3] -0.3% | [4] 0.5% | [5] -3.1% | [6] -1.7%

NC1=C(c2nc(-c3cc4ccccc4oc3=O)cs2)C(c2ccco2)c2c(c3ccccc3oc2=O)O1 (stereo unspecified)
inactive: [1] -3.15% | [2] -9.9% | [3] -21.4% | [4] -38.8% | [5] 4.1% | [6] -14.3%

O=[N+]([O-])c1ccc(P2(=O)Nc3ccccc3N2)cc1
inactive: [1] -21.9% | [2] -12.7% | [3] -8.6% | [4] -46.8% | [5] 0.25% | [6] -11.6%

N#CCC(=O)[O][Sn]([c]1ccccc1)([c]1ccccc1)[c]1ccccc1
active: [1] 98% | [2] 98.3% | [3] 98.8% | [4] 97.8% | [5] 97.8% | [6] 98.7%

CN1C2CCC1CC(OC(=O)c1cccc(O)c1)C2 (stereo unspecified)
inactive: [1] 30.9% | [2] 0.55% | [3] 0.9% | [4] 4.95% | [5] 15.9% | [6] 16.4%

CC1OC(n2cc(C(N)=O)c3c(N)ncnc32)C(O)C1O (stereo unspecified)
inactive: [1] 19.4% | [2] 20.9% | [3] 3.75% | [4] 16.9% | [5] 14.2% | [6] 20.1%

O=[N+]([O-])c1cc([As](=O)(O)O)ccc1S(=O)(=O)O
inactive: [1] -0.6% | [2] 7.65% | [3] 7% | [4] -3% | [5] 9.2% | [6] 2.2%

CC[N+](CC)(CC)CC#CC[N+](CC)(CC)CC
inactive: [1] 5.65% | [2] 5% | [3] 14.3% | [4] 1.45% | [5] 12.8% | [6] 6.1%

O=c1cc([N+](=O)[O-])n(O)cc1[N+](=O)[O-]
inactive: [1] 31.1% | [2] 12.6% | [3] 32.5% | [4] 21.2% | [5] -4.1% | [6] 44.5%

C=CCn1nnnc1N
inactive: [1] -4.3% | [2] -16.8% | [3] -5.55% | [4] -37.9% | [5] 3.1% | [6] -6.2%

CCCC[As](=O)(O)CC(C)C
inactive: [1] -3.2% | [2] -1.75% | [3] -7.4% | [4] 4.9% | [5] -14.2% | [6] 1.2%

O=[C-]CC(=O)c1ccccc1.O=[C-]CC(=O)c1ccccc1.[Fe+2]
inactive: [1] -7.85% | [2] 3.15% | [3] 8.5% | [4] 12% | [5] -0.65% | [6] 6.15%

CC(=O)NCN(C)[N+](=O)[O-]
inactive: [1] -9.6% | [2] -4.95% | [3] 8.85% | [4] -11% | [5] -19.8% | [6] -6.5%

c1ccc(P2c3ccccc3Oc3ccccc32)cc1
inactive: [1] 36.9% | [2] 7.3% | [3] 42.2% | [4] 42.6% | [5] 32.6% | [6] 37%

CC(=O)[O-].CC(=O)[O-].O=C(N/N=C/c1cc(Cl)cc(Cl)c1O)c1ccncc1.[Ni+2]
inactive: [1] -12.6% | [2] 18.4% | [3] 19.1% | [4] -22.2% | [5] -0.05% | [6] 16.9%

Nc1ccc([As](=O)(O)O)cc1
inactive: [1] 27.8% | [2] 19.8% | [3] 14.9% | [4] 11.8% | [5] 7.9% | [6] 21.3%

C=C(C)[C@]12CC(C)C34OC(/C=C\C=C\CCCCCCCCC)(O[C@@H]1[C@@H]3[C@@H]1O[C@]1(CO)[C@@H](O)[C@]1(O)C(=O)C(C)=C[C@@H]41)O2 (stereo partly specified)
active: [1] 74.4% | [2] 70% | [3] 84.9% | [4] 73% | [5] 73.1%
inactive: [6] 64.2%

CC1=CC(=O)[C@@H](O)[C@]2(C)[C@H]3[C@@]4(O)OC[C@]35[C@H]([C@@H](C)[C@H]4O)[C@@H](O)C(=O)O[C@@H]5C[C@@H]12
inactive: [1] 41.8% | [2] 9.7% | [3] 36% | [4] 30.2% | [5] 15.2% | [6] 35.9%

CO[C@@]12[C@@H]3N[C@@H]3CN1C1=C(C(=O)C(NCCC#N)=C(C)C1=O)[C@@H]2COC(N)=O
inactive: [1] -15.8% | [2] 13.2% | [3] -13.1% | [4] 10.6% | [5] -5.3% | [6] 55.6%

CC(C)COC(=O)Cc1ccccc1
inactive: [1] 23.2% | [2] 12.6% | [3] 13.7% | [4] -30.1% | [5] -0.55% | [6] 25.4%

CC1(C)OCC(CO)(Nc2nc(N3CC3)nc(N3CC3)n2)CO1
inactive: [1] -12.6% | [2] 2.9% | [3] 3.3% | [4] -38% | [5] 5.6% | [6] -2.8%
